TDP1 cell noCPT – qHTS for Inhibitors of human tyrosyl-DNA phosphodiesterase 1 (TDP1): qHTS in cells in absence of CPT; DT40 Tdp1-/- hTDP1 cells, no CPT, ATP luminescence, 48 h; Potency, µM (doses to about 46.2 µM), inactives show at the highest dose activity change, negative = growth inhibition, actives largely listed as inhibitors; 15% of 420,000 active; AID 686978, 2013; note: potency is the fitted concentration of half-maximal effect; nearly all actives have a fitted effect of over 55% in size
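Stably hTDP1-transfected Tdp1-null chicken DT40 cells were treated with library compounds minus camptothecin and grown for at least 48 hr at 37 °C, after which cellular ATP was quantified by luminescence.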
HT1080 IDH1KD tx – kills HT-1080 cells with IDH1 knockdown; Potency, µM (doses to about 46.1 µM), for inactives: at the highest dose activity, negative = toxicity, hits mostly cytotoxic; 2% of 360,000 active; HT-1080 IDH1 knockdown viability, ATP luminescence, 48 h;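 note: potency is the fitted concentration of half-maximal effect; 0% = DMSO wells and -100% = cell-free medium wells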
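CellTiter-Glo luminescence after 48 h compound exposure at 37 degrees C of IDH1-knockdown HT-1080 cells in 5% FBS RPMI. %Activity scaled between DMSO wells and cell-free media wells, with curves fitted and assigned curve classes.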
TDP1 cell CPT – DT40-hTDP1 cell growth loss with CPT. 12% of 420,000 active. Potency, µM (top dose mostly 46.2 µM), for the others: top-dose activity change, negative = growth inhibition, actives largely listed as inhibitors. chicken DT40 Tdp1-/-;hTDP1 cells + 20 nM CPT, ATP luminescence, 48 h; note: potency is the fitted concentration of half-maximal effect; nearly all actives have a fitted effect of over 55% in size
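Cell growth measured by CellTiter-Glo luminescence after a minimum 48 h, 37 C compound exposure with 20 nM CPT in Tdp1-knockout DT40 cells stably expressing hTDP1, seeded 400/well; qHTS titration format.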
IL1B secr inh – inflammasome signaling inhibition, IL-1 beta readout | THP-1 LPS/ATP IL-1B secretion, AlphaLISA, 16 h; stronger effect = lower value | activity change, % at 57.5 µM | 4.7% of 360,000 active; in the data active = activity change below about -50%; inconclusive = mostly about -30% to -49%
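THP-1 cells pretreated 1 hr with compounds (up to 57.5 uM final), then stimulated with LPS (250 ng/mL final) plus ATP (1.25 mM final); secreted IL-1B measured by AlphaLISA after 16 hr, decreased signal indicating inhibition.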
uPA generation – cell surface uPA generation inhibition; cell surface uPA generation assay, qHTS; Potency, µM (top dose mostly 38.3 µM), inactives show at the top dose activity change, negative = inhibition, usual class: inhibitors; 0.31% of 330,000 active; AID 540303; active = well fitted inhibition curve with a large enough effect; inconclusive = small, poorly fitted or top-dose-only effect; inactive = no such curve, though single readings can be large or run the other way; tested in mouse RAW 264.7 cells; note: potency is the fitted concentration of half-maximal effect; nearly all actives have a fitted effect of over 55% in size
HT1080-NT tox – kills 2HG-producing HT-1080-NT fibrosarcoma cells; HT-1080-NT fibrosarcoma viability, CellTiter-Glo ATP luminescence, 48 h; Potency, µM (highest dose often 46.1 µM), for inactives: at the highest dose activity, negative = less viability, most hits filed as cytotoxic; 1.6% of 360,000 active; AID 686970;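 note: NT is the 2HG producing partner of a matched IDH1 knockdown line; potency is the fitted concentration of half-maximal effect; 0% = DMSO-treated cells and -100% = media-only wells without cells; nearly all actives have a fitted effect of over 55% in size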
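HT-1080-NT; 750 cells/well; 5% FBS RPMI; 48 h compound, 37 degrees C; CellTiter-Glo luminescence; curve fitting and curve-class assignment.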
* = called active by the depositor; u = inconclusive; x = no result shown; ! = not active in a repeat. Compounds with a hit are over-represented: about 19% of the library has one in this group of screens. Unless noted, calls come from the whole dose curve; as a rule, active = well fitted curve in the direction sought with a large enough effect; inconclusive = small, poorly fitted or top-dose-only effect, or another doubt; inactive = no such curve, though single readings can be large; an effect the other way counts as inactive or inconclusive. Unless noted, % is set by controls: 0 for no effect and ±100 for the full control effect.

SMILES	TDP1 cell noCPT	HT1080 IDH1KD tx	TDP1 cell CPT	IL1B secr inh	uPA generation	HT1080-NT tox
CCN=c1scc(C)n1/N=C/c1ccc(O)c(O)c1O	7.31µM*	-8.0%	14.6µM*	-17.2	0.6%	-5.8%
CC(C)(C)Cc1c(-c2ccc(F)cc2)nc2ccc(Br)cn12	16.4µM*	3.5%	u	55.1	x	-1.5%
O=C(CCl)N1N=C(c2ccco2)CC1c1ccco1 (stereo not drawn)	13µM*	u	9.2µM*	-99.2*	-15.2%	25.9µM*
NS(=O)(=O)c1cccc(NC(=O)CCSc2ccccc2Cl)c1	3.4%	12.1%	-11.0%	0.0	4.8%	2.6%
O=c1c(-c2ccc(F)cc2)nc2cnc(N3CCOCC3)nc2n1CCc1ccccc1	-2.2%	x	18.4%	x	x	x
Cn1c(=O)c2c(nc(NCc3ccco3)n2CC(O)COc2ccccc2)n(C)c1=O (stereo not drawn)	9.2µM*	-3.6%	u	-21.9	-9.4%	1.3%
COc1ccc2[nH]c3c(=O)n(Cc4ccc(C(=O)N5CCC(C(N)=O)CC5)cc4)c(=S)[nH]c3c2c1	29.1µM*	6.3%	u	-9.9	6.0%	-0.2%
Cc1cc(NC(=O)c2ccc(Cl)cc2)cc(C)c1OCC(=O)N1CCOCC1	-5.7%	-1.3%	7.3%	16.8	3.98µM*	5.1%
COc1ccc(N2CCN(C(=O)c3ccc(S(=O)(=O)NCc4ccco4)cc3)CC2)cc1	-21.1%	-5.5%	-29.7%	4.4	-7.8%	-10.6%
CN(Cc1cccs1)c1nc(-c2cccnc2)nc2ccccc12	u	-3.2%	23.1µM*	-91.7*	-1.6%	-5.2%
O=C(CSc1nnc(-c2ccc(F)cc2)c2ccccc12)Nc1cccc(Cl)c1	u	-11.7%	u	-95.2*	1.8%	-2.3%
CCC(C)NC(=O)Cn1c(=O)n(-c2ccc(C)c(C)c2)c(=O)c2c3c(sc21)CCCCC3 (stereo not drawn)	-4.5%	x	0.5%	x	x	x
Cc1cc2ccccc2n1CCNC(=O)c1cccs1	u	-11.2%	-25.5%	-8.4	-18.4%	-23.8%
CCCOc1ccc(F)cc1-c1cc(C(=O)Nc2ccc(OC)cc2C)[nH]n1	u	-11.3%	u	-25.6	x	5.9%
COc1ccc(/C(C)=N/Nc2nc3ccccc3nc2C)cc1	23.1µM*	u	u	10.4	-13.9%	u
CCCn1c(SC(C(=O)Nc2cc(C)ccc2OC)c2ccccc2)nc2ccccc2c1=O (stereo not drawn)	14.6µM*	11.0%	18.4µM*	8.7	-0.4%	7.6%
NS(=O)(=O)c1ccc(CNC(=O)NC23CC4CC(CC(C4)C2)C3)cc1	-8.2%	-14.4%	-13.8%	9.6	x	-15.3%
COc1ccc(-c2cc(=Nc3c(C)n(C)n(-c4ccccc4)c3=O)c3ccccc3o2)cc1	20.6µM*	-20.9%	u	-29.2	-2.1%	-6.3%
COc1nc(-c2ccc(Cl)cc2)ccc1-c1noc(-c2ccco2)n1	-10.7%	7.3%	u	-1.9	0.2%	-2.5%
O=[N+]([O-])c1ccc(COc2cccc(CN3CCCC3)c2)cc1	u	1.0%	u	-22.4	-11.4%	7.3%
O=C(Cc1cccc2ccccc12)NCC(=O)N1CCN(Cc2cccc(C(F)(F)F)c2)CC1	10.3µM*	-22.5%	10.3µM*	-13.0	-5.6%	-23.3%
O=C(Nc1ccc(OCC(=O)N2CCC(Cc3ccccc3)CC2)cc1)c1ccco1	29.1µM*	10.0%	20.6µM*	u	-7.2%	1.7%
Cc1ccc2nc(CCCc3nc4ccc(C)cc4[nH]3)[nH]c2c1	u	u	5.6%	-19.0	2.4%	u
O=C(NCCCN1CCOCC1)c1cnccn1	16.8%	9.5%	-8.4%	-5.5	3.7%	4.4%
c1ccc([C@H]2CN3C(=N2)Sc2ccccc23)cc1	u	-2.6%	18.4µM*	-1.1	u	-12.7%
SMILES	TDP1 cell noCPT	HT1080 IDH1KD tx	TDP1 cell CPT	IL1B secr inh	uPA generation	HT1080-NT tox
O=C(Nc1ccccc1)N1CCCC2(CCN(C(=O)c3cccc(F)c3)CC2)C1	-8.5%	x	0.0%	x	x	x
O=CNc1cc(-c2ccc(C(=O)NC3CC3)cc2)cn2c(-c3ccc(F)c(Cl)c3)cnc12	13µM*	u	18.4µM*	0.0	x	u
CCNCc1ccc(OCc2ccccc2F)c(OC)c1	u	-11.7%	-27.3%	-25.1	-103.5%	-12.1%
CS(=O)(=O)N(Cc1ccc(Cl)cc1)c1ccc(C(=O)N/N=C/c2cc3ccccc3nc2Cl)cc1	23.1µM*	8.7%	u	3.2	-1.8%	2.0%
O=C(NCc1cccs1)C1C(=O)Nc2ccccc2C(=O)N1C1CCCC1 (stereo not drawn)	-5.6%	27.5%	-3.3%	5.1	x	14.9%
CN(c1ccccc1C(=O)O)S(=O)(=O)c1ccc2[nH]c(=O)oc2c1	-5.3%	x	-3.4%	x	x	x
COc1ccccc1C(=O)N1c2ccccc2Sc2ccccc21	5.8µM*	-24.1%	5.8µM*	12.1	-1.6%	-13.9%
CC(=O)Nc1ccc(-c2ccnc3c2CC(C(=O)Nc2cccc(C(C)=O)c2)O3)cc1 (stereo not drawn)	14.6µM*	0.0%	u	-27.1	x	-11.2%
C[C@]12C(=O)N(c3cccc(F)c3)C(=O)N1[C@@H]1c3ccccc3OC[C@@H]1[C@H]2c1ccccc1	20.6µM*	-2.2%	11.6µM*	-19.2	-10.0%	-2.1%
CNS(=O)(=O)Cc1ccc2[nH]cc(CCN(C)C)c2c1	4.61µM*!	-28.8%	5.8µM*!	u	-8.0%	-20.4%
CC(C)c1ccc([N+](=O)[O-])cc1S(=O)(=O)N1CCN(C)CC1	-1.2%	-2.2%	-22.4%	-11.0	0.5%	-5.0%
CC1Cc2ccccc2N1C(=O)CSc1nnc(-c2cccc(Cl)c2)o1 (stereo not drawn)	u	x	14.6µM*	x	x	x
CC(CC12CC3CC(CC(C3)C1)C2)NCc1ccccc1O (stereo not drawn)	16.4µM*	-13.0%	14.6µM*	-85.1*	u	-15.8%
CCc1ccccc1NC(=O)CN1CCN(C(=O)CNC(=O)c2ccccc2F)CC1	5.7%	13.4%	-2.6%	0.0	21.8%	19.8%
COc1ccccc1N1CCN(C(c2cccs2)C(C)NC(=O)c2cccs2)CC1 (stereo not drawn)	11.6µM*	0.9%	16.4µM*	-8.8	1.9%	-0.1%
C[C@H](O)[C@@H]1CN2CCc3c([nH]c4ccccc34)[C@@H]2C[C@@H]1N(C)Cc1cc(Cl)cc(Cl)c1	23.1µM*	-9.1%	u	-16.5	x	-15.6%
CCCN1CCN(C(=O)c2oc3ccccc3c2NC(=O)COc2ccc(OC)cc2)CC1	u	6.8%	u	-4.2	u	4.1%
